Measurements from PMC7819943, “Rice protein-binding microarrays: a tool to detect cis-acting elements near promoter regions in rice”.
The full ranking holds about 35,000 sequences; the median of “fluorescence intensity (a.u.)” is about 10,000, and the highest 2% start at about 52,000. The sample as a whole holds a higher share of the highest values than the screen did.

molecular target: T1, OsWOX13 (Oryza sativa, UniProt Q5QMM3 1-267); test: protein-binding microarray (RPBM); PBS, 2% BSA, 51.3 ng/ul salmon testes DNA, 50 uM zinc acetate, 200 nM TF, 25 C, 1 h; high values mean tight binding; details: protein: recombinant; tags: N-terminal polyhistidine and DsRed monomer fusion (pET32a); label: CyDye5-dUTP incorporated in the synthesized complementary strand; 3' TTTTT single-stranded linker to array surface; dsDNA, one strand shown
T1 sequence: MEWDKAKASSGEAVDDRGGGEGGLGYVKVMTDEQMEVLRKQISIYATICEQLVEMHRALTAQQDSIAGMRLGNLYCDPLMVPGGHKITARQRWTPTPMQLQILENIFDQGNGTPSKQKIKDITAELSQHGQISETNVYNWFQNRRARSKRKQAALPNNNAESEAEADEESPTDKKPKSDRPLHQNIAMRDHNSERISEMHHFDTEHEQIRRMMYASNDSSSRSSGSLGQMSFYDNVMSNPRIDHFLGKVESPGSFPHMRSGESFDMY
Outline: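 Binding signal is defined as the fluorescence intensity of each feature in arbitrary units, read on an Axon 4000B scanner. Transcription factors with N-terminal polyhistidine and DsRed fusions came from E. coli BL21-CodonPlus and were purified on Ni–NTA. They were incubated at 200 nM for 1 h at 25 °C on a custom Agilent array that had been made double-stranded with Cy5-dUTP, with 50 µM zinc acetate present, and the array was washed.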

| Sequence | binding signal |
| --- | --- |
| AGTGATTAATGAGACAAATAGTACTTTATTGTGACAAGTACGGAGTCACCTAGTGCAG | 30900 fluorescence intensity (a.u.) |
| TGGGTCATTTATTGATTATTGTATTATTGTTCCTTATATTCGGAGTCACCTAGTGCAG | 10300 fluorescence intensity (a.u.) |
| ACACAATTATGTCAAGTTCAATTCTCAAGTTTGAATTGGGCGGAGTCACCTAGTGCAG | 5050 fluorescence intensity (a.u.) |
| TACTGCTGGATTGAATTAATGGATCAAGACTGAATTTATCCGGAGTCACCTAGTGCAG | 12100 fluorescence intensity (a.u.) |
| GGATTATCAATCAAGCAAGCAAACAAACACTAAGGAAACCCGGAGTCACCTAGTGCAG | 15000 fluorescence intensity (a.u.) |
| GCTCCTAACCAATCAGCGCACCCATCGTCCCAAAATCCCCCGGAGTCACCTAGTGCAG | 8480 fluorescence intensity (a.u.) |
| GGCAGTGACTAATTAACCTCACGGATGACAGGCGGCGAAACGGAGTCACCTAGTGCAG | 10300 fluorescence intensity (a.u.) |
| ATAATTGAAAATTGATTAGAGTACCTTTTGATGAGATAGCCGGAGTCACCTAGTGCAG | 57300 fluorescence intensity (a.u.) |
| ATACTTGACAGGTTTTATGCATATAAGAAAATCTGTTTAACGGAGTCACCTAGTGCAG | 7520 fluorescence intensity (a.u.) |
| GAGATAGAGATAATAGAAAGATTAAACAAGATTCGATAGACGGAGTCACCTAGTGCAG | 3590 fluorescence intensity (a.u.) |
| AATTTGAAATTTCAAACTTAATTTTAACATTGATTTTGAGCGGAGTCACCTAGTGCAG | 6660 fluorescence intensity (a.u.) |
| TGTAACTATTATATAAATTGGCTATTAAGTTTGACTATAGCGGAGTCACCTAGTGCAG | 17800 fluorescence intensity (a.u.) |
| GTAATTATAATAATGAGTTACTGATCGAGAGGAGGAGAGGCGGAGTCACCTAGTGCAG | 7580 fluorescence intensity (a.u.) |
| ATTAATTATGTCATAAACTGTTGTTGATTTGTGCCAGTTTCGGAGTCACCTAGTGCAG | 39500 fluorescence intensity (a.u.) |
| CCACTTTTAGATTTGACAATTAACTATTTGTCACTTTTAGCGGAGTCACCTAGTGCAG | 23600 fluorescence intensity (a.u.) |
| TGGTTAATTTAGCTTCTCCCCTTTCTCGTGTCCTTAGATTCGGAGTCACCTAGTGCAG | 10200 fluorescence intensity (a.u.) |
| GTGATTGATGCCGCCTGGGTTAGTTCAACTATTGCTGCATCGGAGTCACCTAGTGCAG | 55400 fluorescence intensity (a.u.) |
| CTCTGTAACTATATAATTTCGTGCCAGATCGAAACTATGTCGGAGTCACCTAGTGCAG | 4040 fluorescence intensity (a.u.) |
| TGCGTGATTAGCTGATAATACACGTGAATTATGTATGACGCGGAGTCACCTAGTGCAG | 52800 fluorescence intensity (a.u.) |
| AATTGATTTATTTTGAAACAGAGAGAATACAGTTTATTTACGGAGTCACCTAGTGCAG | 32400 fluorescence intensity (a.u.) |
| TCTGATTGCTGTTAGTTGTTGATGAGATGGAGATGGAGATCGGAGTCACCTAGTGCAG | 39900 fluorescence intensity (a.u.) |

| Sequence | binding signal |
| --- | --- |
| TTTCAGTTATTTCCTAATTATATTTCTATATGGACTTAGTCGGAGTCACCTAGTGCAG | 9980 fluorescence intensity (a.u.) |
| ACATGTTTTATCAATTAGTAGTATGGGCATATTACTAGTGCGGAGTCACCTAGTGCAG | 17800 fluorescence intensity (a.u.) |
| CAAAAGTGTTCAATCAAATATGAAAATGAGTATAATGCAACGGAGTCACCTAGTGCAG | 6990 fluorescence intensity (a.u.) |
| AATATCCCATGATTGACTAGCTAGATGAATCCATATGGGTCGGAGTCACCTAGTGCAG | 36500 fluorescence intensity (a.u.) |
| TATGTGATTATCTTCTCCATACCATCATGTTCTAGATACGCGGAGTCACCTAGTGCAG | 24900 fluorescence intensity (a.u.) |
| AGTTATAATGGAATTAATTATAATTATAGTATAGTTAGATCGGAGTCACCTAGTGCAG | 28600 fluorescence intensity (a.u.) |
| ATTAATTAAAGCTAATTAAACGATGTTGTTTATTAGGCTTCGGAGTCACCTAGTGCAG | 58700 fluorescence intensity (a.u.) |
| TTTAATTTACAGTTAAATTAACTTAATCTGTAAAAGGGATCGGAGTCACCTAGTGCAG | 57500 fluorescence intensity (a.u.) |
| TTTTCTGGTGGCAAGATGATTGAGATATACACCTTGAAGTCGGAGTCACCTAGTGCAG | 7690 fluorescence intensity (a.u.) |
| ACCCTCATCTCTTCTCCTGATTGAATTGTCTTCCTCAACCCGGAGTCACCTAGTGCAG | 30400 fluorescence intensity (a.u.) |
| CATTGGAATTGATGATCACATTATACATGGATTTGACCCACGGAGTCACCTAGTGCAG | 30600 fluorescence intensity (a.u.) |
| ATCTAAATTGTTTTAGATTTGTGCACAAGAACAAAAGAGACGGAGTCACCTAGTGCAG | 16800 fluorescence intensity (a.u.) |
| TCCGATTAATGTGGAAATTTCTAGCCTCCACAGCGAACGTCGGAGTCACCTAGTGCAG | 8650 fluorescence intensity (a.u.) |
| ATTTTGATTAAATGGTGATCAGCCAAAGCATTTGCCATCCCGGAGTCACCTAGTGCAG | 39300 fluorescence intensity (a.u.) |
| ACTAGACAATTTGAATTTACAACTATATATACTCCCAATCCGGAGTCACCTAGTGCAG | 3250 fluorescence intensity (a.u.) |
| TCTAATTGGCTTACTTAATATGATTCGATCCTACAACCTCCGGAGTCACCTAGTGCAG | 53700 fluorescence intensity (a.u.) |
| TGCTGATTGGTATGCATAGAGTATGTATGGAAACCTTGTGCGGAGTCACCTAGTGCAG | 56600 fluorescence intensity (a.u.) |
| TACAATCACATTCAATTTGAAAAGAGAAGATGGCTCTTGGCGGAGTCACCTAGTGCAG | 9800 fluorescence intensity (a.u.) |
| TACCATGATTGGGCTGCAACTAAATTGACAGGTCAGCCATCGGAGTCACCTAGTGCAG | 60400 fluorescence intensity (a.u.) |
| AAAATAAATTGACAACATTCGTACAATATATATAAATATCCGGAGTCACCTAGTGCAG | 25900 fluorescence intensity (a.u.) |
| AGTTTATGATAATTTAAATTTATATAGTATGTAGAATGGTCGGAGTCACCTAGTGCAG | 14400 fluorescence intensity (a.u.) |
